Our source for the z-score and composite z-score values is PubChem BioAssay.

Molecules are shown by their SMILES. Calls of active or inactive are those of the source. Unless noted, no rule for the calls is given here.

Assay [1] can be described thus: HepG2 liver cancer cell viability effects, profiling panel, resazurin fluorescence, 24 h, PK04 Diversity Set (AID 1172). Also: test concentration not given here. The following applies: higher = more signal. A general note: Resazurin is reduced to fluorescent resorufin, in cell work by metabolically active cells.
A short description of assay [2]: basal S. cerevisiae growth modulation, no modifier, primary screen, OD600, strain BY4716, 24 h, basal condition (AID 1173). The following applies: OD600, 24 h, higher = more signal, called active from +8 up or from −8 down.
Assay [3] in a line: MM1S myeloma cell viability, profiling panel, resazurin fluorescence, basal, 24 h, PK04 Diversity Set (AID 1174). Also: test concentration not given here. The following applies: higher = more signal, called active from +8 up or from −8 down.
Assay [4] deals with Dihydroorotate dehydrogenase (quinone), mitochondrial (Plasmodium falciparum (isolate 3D7)) (UniProt Q08210). The experiment in a line: PfDHODH enzyme inhibitors, primary screen, biochemical, C-terminal His tag, absorbance 600 nm (AID 1175).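 Also: recombinant parasite enzyme with a five histidine tag at its C terminus; test concentration not given here.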 As to conditions: DCIP absorbance 600 nm, higher = more signal, called active from +8 up or from −8 down.
Sequence of Dihydroorotate dehydrogenase (quinone), mitochondrial (Plasmodium falciparum (isolate 3D7)) (Q08210 whole entry, looked up): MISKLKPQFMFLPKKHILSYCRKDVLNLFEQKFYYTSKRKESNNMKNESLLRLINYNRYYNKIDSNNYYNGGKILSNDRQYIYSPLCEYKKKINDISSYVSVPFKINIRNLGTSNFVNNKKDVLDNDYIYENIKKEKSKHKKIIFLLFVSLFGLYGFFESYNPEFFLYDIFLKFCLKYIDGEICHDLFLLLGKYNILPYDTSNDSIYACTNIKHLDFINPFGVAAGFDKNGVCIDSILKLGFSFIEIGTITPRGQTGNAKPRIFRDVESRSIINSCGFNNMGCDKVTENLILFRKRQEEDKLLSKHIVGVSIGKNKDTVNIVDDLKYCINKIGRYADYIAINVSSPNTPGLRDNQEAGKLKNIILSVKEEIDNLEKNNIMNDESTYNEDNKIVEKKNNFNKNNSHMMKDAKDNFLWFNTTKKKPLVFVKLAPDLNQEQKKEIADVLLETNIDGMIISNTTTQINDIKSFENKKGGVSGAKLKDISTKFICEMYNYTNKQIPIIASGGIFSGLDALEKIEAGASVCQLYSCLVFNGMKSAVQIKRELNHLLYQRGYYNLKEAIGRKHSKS
Assay [5] in a line: P. aeruginosa biofilm formation inhibitors, primary screen, strain PAO1, LB-PBS medium, absorbance 600 nm (AID 1176). Also: test concentration not given here. As to conditions: P. aeruginosa PAO1 growth/biofilm, A600, 12 h; higher = more signal.
A short description of assay [6]: S. cerevisiae RM11-1a growth modifiers, primary screen, strain RM11-1a, OD600, basal, 24 h (AID 1177).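 Also: cultures grown under basal conditions with no added stressor; test concentration not given here.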 As to conditions: OD600, 24 h, higher = more signal, called active from +8 up or from −8 down.
Assay [7] is described as follows: E. coli acrAB mutant growth effects, primary screen, E. coli filamentation inducers, strain DRC39, OD650, 24 h (AID 1178).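 Also: growth measured as culture turbidity by optical density at 650 nm; test concentration not given here.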 As to conditions: higher = more signal, called active from +8 up or from −8 down.
Assay [8] in a line: E. coli acrAB mutant growth effects, primary screen, E. coli filamentation inducers, strain DRC39, OD650, 48 h (AID 1179).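 Also: screen aims at cell division blockers that make cells filament.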 As to conditions: E. coli DRC39 delta-acrAB growth, higher = more signal, called active from +8 up or from −8 down.
A short description of assay [9]: RPMI8226 myeloma cell viability, profiling panel, resazurin fluorescence, basal, 24 h, PK04 Diversity Set (AID 1180).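 Also: RPMI8826 multiple myeloma cell line at 5000 cells per well; test concentration not given here.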 As to conditions: higher = more signal.
Assay [10] deals with E3 ubiquitin-protein ligase XIAP (Homo sapiens) (UniProt P98170). The experiment in a line: XIAP binders, primary screen, biophysical, small-molecule microarray, fluorescence 635 nm (AID 1181).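 Also: score merges 667 nm emission and signal to noise over triplicate slides.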 The following applies: small-molecule microarray binding, higher = more signal.
Sequence of E3 ubiquitin-protein ligase XIAP (Homo sapiens) (P98170 whole entry, looked up): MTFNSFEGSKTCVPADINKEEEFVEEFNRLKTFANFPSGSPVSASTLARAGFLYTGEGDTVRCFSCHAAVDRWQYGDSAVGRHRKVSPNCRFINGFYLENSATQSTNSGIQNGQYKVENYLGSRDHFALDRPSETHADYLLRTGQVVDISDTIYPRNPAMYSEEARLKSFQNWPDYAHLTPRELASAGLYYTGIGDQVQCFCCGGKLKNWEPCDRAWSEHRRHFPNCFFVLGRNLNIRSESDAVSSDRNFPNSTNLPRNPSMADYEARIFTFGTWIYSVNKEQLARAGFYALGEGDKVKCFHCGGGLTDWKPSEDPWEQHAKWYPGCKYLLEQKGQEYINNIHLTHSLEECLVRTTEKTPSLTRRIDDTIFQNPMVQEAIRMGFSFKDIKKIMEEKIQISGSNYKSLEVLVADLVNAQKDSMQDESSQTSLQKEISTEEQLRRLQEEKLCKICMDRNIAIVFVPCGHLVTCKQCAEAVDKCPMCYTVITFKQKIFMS

Take `COc1ccc(CCNC(=O)[C@@H]2c3ccccc3C(=O)N(Cc3ccccc3C(F)(F)F)[C@H]2c2ccc(CO)cc2)cc1`: the z-score is 0.743 in [1]; 0.415 (inactive) in assay [2]; 0.711 (inactive) in assay [3]; -0.77 (inactive) in [5]; 1.51 (inactive) in [6]; 0.709 (inactive) in assay [7]. Besides, the z-score in assay [8] is 0.633 (inactive); in [9] it was 0.837. In addition, the composite z-score in assay [4] was 0.717 (inactive); in assay [10], 0.0819.

As to `C[C@@H]1ON(c2ccccc2)[C@H](c2ccccc2)[C@H]1C(=O)N1C(=O)OC[C@H]1Cc1ccccc1`, the z-score in [1] was 1.07; in assay [2] it was 0.534 (inactive); in [3], 0.962 (inactive); in [5], 0.0238 (inactive); in [6] it was 1.39 (inactive); in assay [7] it was 0.884 (inactive). For the same compound, the z-score is 0.934 (inactive) in assay [8] and 0.852 in assay [9]. The results for the composite z-score in assay [4] and in assay [10] were -0.255 (inactive) and -0.1, respectively.

With `CN(C)C(=O)[C@@]1(CCC(=O)OC(C)(C)C)N=C(c2ccc(OCCCO)cc2)O[C@H]1c1ccccc1N=[N+]=[N-]`, the z-score in [1] is 0.506; in assay [2], 0.314 (inactive); in assay [3] it was -1.36 (inactive); in assay [5], 1.35 (inactive); in assay [6], 1.98 (inactive); in assay [7], 0.306 (inactive). In addition, the z-score is -0.264 (inactive) in assay [8] and -0.839 in assay [9]. For the same compound, the composite z-score was 0.645 (inactive) in assay [4] and 0.0428 in [10].

Consider `CC1CC/C=C\[C@H]2OC34C=CCN(c5ccc(Cl)cc5)C(=O)[C@H]3N(C(CO)C(C)C)C(=O)[C@]4(C)C2C(=O)O1` (stereo not given in full), for which the z-score is -0.328 in [1]; -0.432 (inactive) in assay [2]; 0.0849 (inactive) in [3]; 0.109 (inactive) in [5]; -0.245 (inactive) in assay [6]; -0.163 (inactive) in assay [7]. Further, the z-score in assay [8] is 0.129 (inactive); in assay [9], 0.399. Further, the composite z-score in assay [4] is -2.37 (inactive); in [10], 0.0808.

For the compound `COc1ccc([Si](C)(C)[C@@H]2[C@@H](CCO)O[C@]3(C(=O)N(Cc4cccc(N5C(=O)COc6ccccc65)c4)c4ccccc43)[C@H]2C)cc1`, the z-score in assay [1] is -2.07; in [2] it was 0.967 (inactive); in assay [3] it was -3.29 (inactive); in assay [5], 1.3 (inactive); in assay [6], 4.05 (inactive); in assay [7], 0.775 (inactive). Further, the values for the z-score in assay [8] and in assay [9] were 0.295 (inactive) and -3.26, respectively. Also, the composite z-score in assay [4] was 0.737 (inactive); in assay [10] it was 0.0424.

Consider `CCOC(=O)C[C@H]1[C@H](OC(=O)Cc2ccc3c(c2)OCO3)[C@@H](NC(=O)c2ccccc2)c2cc(OCCCO)ccc2N1C(=O)c1ccc2ccccc2n1`, for which the z-score in [1] is -0.287; in assay [2] it was -1.02 (inactive); in assay [3], 0.426 (inactive); in [5], -0.0057 (inactive); in [6] it was -1.68 (inactive); in assay [7] it was 0.907 (inactive). For the same compound, the z-score in assay [8] was 0.88 (inactive); in assay [9], 0.121. Besides, the composite z-score was -1.03 (inactive) in assay [4] and -0.138 in assay [10].

Consider `C#CCOC(=O)N[C@H](C=CCCCC)c1ccccc1`, for which the z-score in assay [1] was 0.063; in assay [2], 0.578 (inactive); in assay [3], -0.883 (inactive); in assay [5], 0.936 (inactive); in [6], -0.0736 (inactive); in [7] it was -0.467 (inactive). The z-score in [8] is -0.424 (inactive); in [9], -0.137. For the same compound, the composite z-score in assay [4] was -0.837 (inactive); in [10] it was -0.0133.

As to `N#Cc1ccc(NN2C(C(O)c3ccccc3)C=CC3C(=O)N(c4ccccc4)C(=O)C32)cc1` (stereo not given), the z-score in assay [1] was -0.822; in [2], -1.47 (inactive); in assay [3], -0.0476 (inactive); in assay [5], 0.158 (inactive); in assay [6], -0.323 (inactive); in assay [7], -0.371 (inactive). The z-score in assay [8] was 0.0355 (inactive); in assay [9], -1.15. Moreover, the results for the composite z-score in assay [4] and in [10] were -0.804 (inactive) and -0.0062, respectively.

`O=C1C[C@@](C(=O)O)(c2ccc([N+](=O)[O-])cc2)[C@@H](c2ccc(CO)cc2)N1CC12CC3CC(CC(C3)C1)C2`: the z-score in assay [1] was -0.246; in assay [2], -0.418 (inactive); in assay [3], -0.646 (inactive); in assay [5] it was 0.692 (inactive); in assay [6], 1.08 (inactive); in assay [7], 0.667 (inactive). The z-score in [8] was 0.507 (inactive); in [9], -0.474. For the same compound, the composite z-score was -3.13 (inactive) in assay [4] and -0.234 in assay [10].

In the case of `COCCCNC(=O)[C@]1(Cc2ccccc2CN=[N+]=[N-])N=C(c2ccc(OCCCO)cc2)O[C@@H]1c1ccccc1CN=[N+]=[N-]`, the z-score in assay [1] was -0.504; in assay [2] it was 0.409 (inactive); in [3], -2.2 (inactive); in assay [5], 1.29 (inactive); in assay [6] it was -0.605 (inactive); in [7] it was 0.445 (inactive). Besides, the z-score in assay [8] was 0.0972 (inactive); in assay [9], -2.03. Moreover, the values for the composite z-score in assay [4] and in assay [10] were 0.502 (inactive) and 0.0427, respectively.

Turning to `COCCOC(=O)N1C(=O)[C@@]2(c3ccccc31)[C@H](c1ccccc1OCCO)N1[C@H](c3ccccc3)[C@H](c3ccccc3)OC(=O)[C@H]1[C@@H]2C(=O)N1CCc2cc(OC)c(OC)cc2C1`, the z-score was -0.413 in assay [1]; 1.99 (inactive) in assay [2]; 0.181 (inactive) in [3]; 1.96 (inactive) in assay [5]; 3.06 (inactive) in assay [6]; -1.29 (inactive) in assay [7]. Besides, the z-score in assay [8] is -1.3 (inactive); in assay [9], 0.186. The composite z-score was 0.301 (inactive) in assay [4] and -0.146 in [10].

Turning to `C=CCNC(=O)[C@@H]1[C@H]2C(=O)O[C@H](c3ccccc3)[C@H](c3ccccc3)N2[C@H](c2ccc(O)cc2)[C@@]12C(=O)Nc1ccc(C#CCCO)cc12`, the z-score in assay [1] was 0.917; in [2], -0.599 (inactive); in [3], 0.343 (inactive); in assay [5], -0.212 (inactive); in [6], -0.769 (inactive); in assay [7] it was 0.883 (inactive). Moreover, the figures for the z-score in assay [8] and in assay [9] were -0.582 (inactive) and 1.32, respectively. Further, the composite z-score in [4] is -0.489 (inactive); in assay [10] it was -0.377.
